Measurements as given in PubChem BioAssay (NCI).
The panel holds about 83,000 compounds, 20% with a hit somewhere; the sample as a whole holds those more often.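 Note: values are percent growth. 100 is the growth of untreated cells, values between 100 and 0 indicate rising inhibition; between -100 and 0 indicates cell death.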 Activity calls are given as the source filed them. How the source made its calls: active means growth percent below 10; inactive means the rest.

What was measured:
Experiment in all cases: NCI-60 one-dose screen, 48 h (100 = growth as untreated, 0 = no growth, -100 = all killed)
Details in all cases: 10 µM
[1] = test system: MALME-3M melanoma
[2] = test system: MDA-MB-231 breast
[3] = test system: RXF 393 renal
[4] = test system: M14 melanoma
[5] = test system: SK-MEL-5 melanoma
[6] = test system: LOX IMVI melanoma
[7] = test system: SK-MEL-28 melanoma
[8] = test system: SN12C renal
[9] = test system: MOLT-4 leukemia
[10] = test system: OVCAR-5 ovarian
[11] = test system: OVCAR-4 ovarian
[12] = test system: SK-OV-3 ovarian
[13] = test system: IGROV1 ovarian
[14] = test system: HS 578T breast
[15] = test system: NCI/ADR-RES ovarian
[16] = test system: T-47D breast
[17] = test system: SW-620 colon
[18] = test system: MCF7 breast
[19] = test system: HCT-116 colon
[20] = test system: KM12 colon

Measured: growth

COc1cc2c(O[C@@H]3OC[C@H](O)[C@H](O)[C@H]3O)c3c(c(-c4ccc5c(c4)OCO5)c2cc1OC)C(=O)OC3
active: [5] -93.4% | [6] -57.7%
inactive: [1] 54.4% | [2] 22.9% | [3] 53.6% | [4] 31.3% | [7] 40.8% | [8] 56.2% | [9] 110% | [10] 39.4% | [11] 74% | [12] 69.1% | [13] 53% | [14] 91.1% | [15] 90.1% | [16] 18.2% | [17] 68.8% | [18] 71.2% | [19] 29.1% | [20] 71.6%

COc1cc(OC)c(S(=O)(=O)N(CCCl)CCCl)cc1C(=O)/C=C/c1ccc(Cl)cc1
inactive: [1] 85.4% | [2] 67.1% | [3] 45.3% | [4] 68.4% | [5] 87.1% | [7] 92.3% | [8] 86% | [9] 58.8% | [10] 107% | [11] 83.4% | [12] 79% | [13] 76.3% | [14] 78.6% | [15] 52.3% | [16] 74.4% | [17] 48.7% | [18] 15.8% | [19] 49.2% | [20] 23.4%

CC(=O)O[C@@H]1C[C@H]2O[C@@H]3C=C(C)CC[C@]3(C)[C@]1(C)[C@]21CO1
inactive: [8] 20.7% | [10] 84.3% | [12] 18.1% | [13] 22.8% | [14] 22.7% | [15] 14.6% | [20] 27.4%
active: [1] 5.52% | [2] 4.27% | [3] 4.11% | [4] -45.9% | [5] -50.9% | [6] -41.5% | [7] -1.27% | [9] -9.55% | [11] -1.86% | [16] -2.72% | [17] 7.09% | [18] 3.89% | [19] 0.731%

C=C1[C@@H](C)C2[C@H](Cc3ccccc3)NC(=O)[C@]23[C@H](OC(C)=O)/C=C/[C@@](C)(O)C(=O)[C@@H](C)C/C=C/[C@H]3[C@@H]1O (stereo partly drawn)
active: [3] -1.19% | [6] 1.65% | [13] 8.46% | [14] 9.13%
inactive: [1] 81.2% | [2] 33% | [4] 51.3% | [5] 33.5% | [7] 87.1% | [8] 79% | [9] 62.3% | [10] 96.1% | [11] 34.7% | [12] 15.1% | [15] 98.5% | [16] 81.6% | [17] 77.2% | [18] 23.3% | [19] 44.4% | [20] 62.7%

CC1=C[C@H]2O[C@@H]3C[C@H]4OC(=O)/C=C\C=C\[C@H]([C@@H](C)O)OCC[C@@H](C)[C@H](O)C(=O)OC[C@@]2(CC1)[C@]4(C)[C@]31CO1
active: [1] -67.9% | [2] -25.2% | [3] -73.7% | [4] -76% | [5] -90.2% | [6] -79% | [7] -49.1% | [8] -19% | [9] -19.2% | [10] -16.8% | [11] -19% | [12] -18.6% | [13] -13.4% | [14] -6.56% | [15] -24.9% | [16] -19% | [17] 0.381% | [18] -7.85% | [19] -27.7% | [20] 4.84%

NC1CCc2cc(O)c(O)cc2C1 (stereo not drawn)
inactive: [2] 101% | [3] 81.9% | [4] 83.5% | [5] 87.4% | [6] 70.9% | [7] 87.1% | [8] 90.5% | [9] 66% | [10] 91.4% | [11] 98.7% | [12] 104% | [13] 97.9% | [14] 100% | [15] 85.6% | [16] 88.9% | [17] 93.1% | [18] 63.6% | [19] 58.1% | [20] 97.5%
